Six molecules from PubChem BioAssay (EPA / NIEHS) can be followed below.

Active and inactive are the calls of the source. The calls were made as follows: active = hit-call score of the fitted dose curve at least 0.9, where 1 is the maximum; inactive = score below 0.9.

Read-out in test [1]: Urokinase-type plasminogen activator receptor (uPAR), PLAUR (gene 5329)
Description: BSK_4H_uPAR: BioMAP Diversity Plus: 4H Assay for Urokinase-type plasminogen activator receptor (uPAR) Biomarker Activity (AID 2283030). As to conditions: primary human endothelial cells (HUVEC); actives raise or lower the signal. In short, it runs like this: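 Human umbilical vein endothelial cells in the 4H system, 24 h after chemical dosing. Cell-surface uPAR measured by ELISA, fitted in both directions versus DMSO; cytotoxicity checked by SRB total protein in parallel cultures.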

Read-out in test [2]: Vascular endothelial growth factor receptor 2 (Homo sapiens) (UniProt P35968)
Kind of test: BSK_4H_VEGFRII: BioMAP Diversity Plus: 4H Assay for Vascular endothelial growth factor receptor 2 (VEGFR2) Biomarker Activity (AID 2283031).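 As to AC50: cell-surface VEGFR2 protein level quantified by ELISA.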 As to conditions: primary human endothelial cells (HUVEC); actives raise or lower the signal. In short, it runs like this: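 Primary human umbilical vein endothelial cells (4H system), 24 h exposure; cell-surface VEGFR2 measured by ELISA. Bidirectional fitting versus DMSO; cytotoxicity checked in parallel by SRB total-protein staining.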

Read-out in test [3]: Human Leukocyte Antigen - DR isotype (HLADR), HLA-DRA (gene 3122)
Description: BSK_BE3C_HLADR: BioMAP Diversity Plus: BE3C Assay for Human Leukocyte Antigen - DR isotype (HLADR) Biomarker Activity (AID 2283032). As to conditions: primary human bronchial epithelial cells; actives raise or lower the signal. Put shortly: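 Human primary bronchial epithelial cells (BE3C system) exposed to compound for 24 hours; cell-surface HLA-DR measured by ELISA, fitted bidirectionally relative to DMSO. Total protein by SRB in parallel cultures tracked cytotoxicity.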

Read-out in test [4]: Vascular cell adhesion molecule 1 (VCAM1), VCAM1 (gene 7412)
Description: BSK_4H_VCAM1: BioMAP Diversity Plus: 4H Assay for Vascular cell adhesion molecule 1 (VCAM1) Biomarker Activity (AID 2283033). To be noted: primary human endothelial cells (HUVEC); actives raise or lower the signal. Put shortly: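 Primary human umbilical vein endothelial cells, 4H stimulation system, treated for 24 h; cell-surface VCAM-1 quantified by ELISA. Bidirectional fitting against DMSO; cytotoxicity tracked by SRB total-protein staining in parallel cultures.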

Read-out in test [5]: Interferon-gamma inducible Protein 10 (IP10), CXCL10 (gene 3627)
Description: BSK_BE3C_IP10: BioMAP Diversity Plus: BE3C Assay for Interferon-gamma inducible Protein 10 (IP10) Biomarker Activity (AID 2283034). As to conditions: primary human bronchial epithelial cells; actives raise or lower the signal. In short, it runs like this: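 Primary human bronchial epithelial cells, with IP-10 measured by ELISA 24 hours after chemical dosing. Bidirectional fit against DMSO; cytotoxicity checked by SRB total protein staining in parallel cultures.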

Read-out in test [6]: Transforming growth factor beta 1 (TGFb1), TGFB1 (gene 7040)
Kind of test: BSK_BE3C_TGFb1: BioMAP Diversity Plus: BE3C Assay for Transforming growth factor beta 1 (TGFb1) Biomarker Activity (AID 2283036). To be noted: primary human bronchial epithelial cells; actives raise or lower the signal. In short, it runs like this:
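Primary human bronchial epithelial cells dosed with chemical; TGF-b1 measured by ELISA 24 h after dosing. Bidirectional curve fitting against DMSO negative control; SRB total-protein staining in parallel cultures gauged cytotoxicity.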

Read-out in test [7]: Plasminogen activator inhibitor-1 (PAI1), SERPINE1 (gene 5054)
Description: BSK_BE3C_PAI1: BioMAP Diversity Plus: BE3C Assay for Plasminogen activator inhibitor-1 (PAI1) Biomarker Activity (AID 2283037). To be noted: primary human bronchial epithelial cells; actives raise or lower the signal. In short, it runs like this: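 Primary human bronchial epithelial cells (BE3C system) exposed 24 h; PAI-1 quantified by ELISA. Parallel sulforhodamine B staining of total protein flags cytotoxicity. Bidirectional fit versus DMSO.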

Read-out in test [8]: urokinase plasminogen activator (uPA), PLAU (gene 5328)
Description: BSK_BE3C_uPA: BioMAP Diversity Plus: BE3C Assay for urokinase plasminogen activator (uPA) Biomarker Activity (AID 2283038).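 As to outcome: uPA protein level quantified by ELISA in cell cultures; uPA read one day after compound addition.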 As to conditions: primary human bronchial epithelial cells; actives raise or lower the signal. In short, it runs like this: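 Primary human bronchial epithelial cells, uPA measured by ELISA 24 h after dosing. Bidirectional change relative to DMSO; cytotoxicity checked in parallel cultures by sulforhodamine B total-protein staining.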

Read-out in test [9]: Urokinase-type plasminogen activator receptor (uPAR), PLAUR (gene 5329)
Kind of test: BSK_BE3C_uPAR: BioMAP Diversity Plus: BE3C Assay for Urokinase-type plasminogen activator receptor (uPAR) Biomarker Activity (AID 2283039).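 Also: cells exposed to compound for one day before measurement.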 To be noted: primary human bronchial epithelial cells; actives raise or lower the signal. In short, it runs like this:
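Primary human bronchial epithelial cells dosed for 24 h; uPAR quantified by ELISA with bidirectional fitting against DMSO. Overt cytotoxicity assessed in parallel cultures by SRB total-protein staining (0.1% SRB, 560 nm).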

Read-out in test [10]: Interleukin-6 (IL6), IL6 (gene 3569)
Kind of test: BSK_CASM3C_IL6: BioMAP Diversity Plus: CASM3C Assay for Interleukin-6 (IL6) Biomarker Activity for (AID 2283040). To be noted: primary human coronary artery smooth muscle cells; actives raise or lower the signal.

Read-out in test [11]: Tissue plasminogen activator (tPA), PLAT (gene 5327)
Kind of test: BSK_BE3C_tPA: BioMAP Diversity Plus: BE3C Assay for Tissue plasminogen activator (tPA) Biomarker Activity (AID 2283041).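 Also: tPA level quantified by ELISA one day after compound addition.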 To be noted: primary human bronchial epithelial cells; actives raise or lower the signal. Put shortly:
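Primary human bronchial epithelial cells in the BE3C system, exposed to compound for 24 h. tPA was quantified by ELISA; DMSO served as baseline, with gain or loss of signal fitted. Cytotoxicity checked in parallel cultures by SRB total-protein staining.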

Read-out in test [12]: Interleukin-8 (IL8), CXCL8 (gene 3576)
Description: BSK_CASM3C_IL8: BioMAP Diversity Plus: CASM3C Assay for Interleukin-8 (IL8) Biomarker Activity (AID 2283042).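 Also: IL-8 protein level quantified by ELISA.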 As to conditions: primary human coronary artery smooth muscle cells; actives raise or lower the signal.

Read-out in test [13]: Human Leukocyte Antigen - DR isotype (HLADR), HLA-DRA (gene 3122)
Description: BSK_CASM3C_HLADR: BioMAP Diversity Plus: CASM3C Assay for Human Leukocyte Antigen - DR isotype (HLADR) Biomarker Activity (AID 2283043).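 Also: cell-surface HLA-DR protein level quantified by ELISA.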 To be noted: primary human coronary artery smooth muscle cells; actives raise or lower the signal.

Read-out in test [14]: Macrophage colony-stimulating factor (MCSF), CSF1 (gene 1435)
Kind of test: BSK_CASM3C_MCSF: BioMAP Diversity Plus: CASM3C Assay for Macrophage colony-stimulating factor (MCSF) Biomarker Activity (AID 2283044).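 Also: M-CSF protein amount quantified by ELISA after 24 h exposure.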 As to conditions: primary human coronary artery smooth muscle cells; actives raise or lower the signal.

Read-out in test [15]: Low-density lipoprotein receptor (LDLR), LDLR (gene 3949)
Kind of test: BSK_CASM3C_LDLR: BioMAP Diversity Plus: CASM3C Assay for Low-density lipoprotein receptor (LDLR) Biomarker Activity (AID 2283045).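 Also: LDLR protein level on the cell surface quantified by ELISA.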 To be noted: primary human coronary artery smooth muscle cells; actives raise or lower the signal.

Read-out in test [16]: Monocyte Chemoattractant Protein-1 (MCP1), CCL2 (gene 6347)
Kind of test: BSK_CASM3C_MCP1: BioMAP Diversity Plus: CASM3C Assay for Monocyte Chemoattractant Protein-1 (MCP1) Biomarker Activity (AID 2283046).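 Also: MCP-1 level quantified by ELISA 24 h after dosing.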 To be noted: primary human coronary artery smooth muscle cells; actives raise or lower the signal.

Test [17] can be described thus: BSK_CASM3C_Proliferation: Cell Proliferation Assessment in the BioMAP Diversity Plus: CASM3C Assay (AID 2283047).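 Also: sulforhodamine B total protein stain as relative cell number at 560 nm; sub-confluent cells exposed 48 h before staining; fitted both ways against DMSO so gain or loss of cell number.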 As to conditions: primary human coronary artery smooth muscle cells.
Read-out in test [18]: Monokine induced gamma interferon (MIG), CXCL9 (gene 4283)
Description: BSK_CASM3C_MIG: BioMAP Diversity Plus: CASM3C Assay for Monokine induced gamma interferon (MIG) Biomarker Activity (AID 2283048).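 Also: MIG protein level measured by ELISA.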 To be noted: primary human coronary artery smooth muscle cells; actives raise or lower the signal.

Read-out in test [19]: serum amyloid A (SAA), SAA1 (gene 6288)
Kind of test: BSK_CASM3C_SAA: BioMAP Diversity Plus: CASM3C Assay for serum amyloid A (SAA) Biomarker Activity (AID 2283049).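 Also: SAA protein level quantified by ELISA.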 To be noted: primary human coronary artery smooth muscle cells; actives raise or lower the signal.

By AC50 is commonly meant the concentration at which the activity in the assay is half-maximal. `CC(C)Oc1cc(-n2nc(C(C)(C)C)oc2=O)c(Cl)cc1Cl`: the outcome in test [1], in test [6], in test [9], in [10], in test [11] and in [12] was inactive. Further, the result in [13], in test [14], in test [15], in [16], in [18] and in test [19] was inactive. The half-maximal activity concentration (AC50) in test [2] is 32.9 µM (active); in [3], 27.4 µM (active); in test [4], 28.2 µM (active); in [5], 33.9 µM (active); in [7], 20 µM (active); in test [8], 27.6 µM (active). The concentration at half-maximal activity (AC50) in test [17] is 29 µM (active).

With `CC1=C(C(=O)Nc2ccccc2)SCCO1`, the outcome in test [1], in test [2], in test [3], in [4], in [5] and in test [6] was inactive. The result in test [7], in test [9], in test [10], in [11], in [12] and in test [13] was inactive. In addition, the result in [15], in test [16], in [17], in test [18] and in test [19] was inactive. For the same molecule, the AC50 is 3.97 µM (active) in test [8] and 0.524 µM (active) in test [14].

With `CCNc1nc(Cl)nc(NCC)n1`, the outcome in test [1], in test [2], in test [3], in test [4], in test [5] and in [6] was inactive. Also, the result in [7], in test [8], in test [9], in test [10], in [11] and in test [12] was inactive. Further, the outcome in test [13], in test [14], in [15], in test [16], in test [17] and in test [18] was inactive. Also, the outcome in test [19] was inactive.

For the molecule `CC(C)C1(C)N=C(c2nc3ccccc3cc2C(=O)O)NC1=O` (centres undefined), the outcome in test [1], in test [2], in test [3], in test [4], in test [5] and in [6] was inactive. The outcome in [7], in test [8], in test [9], in [10], in test [11] and in [12] was inactive. In addition, the outcome in test [13], in test [14], in test [15], in [16], in test [17] and in test [18] was inactive. Moreover, the outcome in test [19] was inactive.

Turning to `CC(C)(C)c1ccc(CSc2cnn(C(C)(C)C)c(=O)c2Cl)cc1`, the outcome in test [1], in test [4], in test [8], in test [9], in test [10] and in [11] was inactive. For the same molecule, the outcome in test [12], in [13], in test [14], in test [16], in test [18] and in [19] was inactive. For the same molecule, the AC50 in test [2] is 12.3 µM (active); in test [3] it was 7.02 µM (active); in test [5], 23.5 µM (active); in [6], 0.832 µM (active); in test [7], 14.2 µM (active); in [15], 20 µM (active). The AC50 in test [17] was 6.17 µM (active).

For the molecule `C=CC1(C)OC(=O)N(c2cc(Cl)cc(Cl)c2)C1=O` (centres undefined), the result in test [1], in [2], in test [3], in test [4], in test [5] and in test [6] was inactive. For the same molecule, the outcome in [7], in [8], in [9], in test [10], in test [11] and in [12] was inactive. Further, the outcome in test [13], in [14], in [15], in [16], in test [17] and in test [18] was inactive. Moreover, the result in test [19] was inactive.
